Screening results from PubChem.
These entries were drawn from the full list.
aSyn UTR act – Activators via SNCA 5'UTR binding, MLPCN. activity score, % (tested at 7.5 µM), hits read low. 300,000 tested, 7.1% active. alpha-synuclein 5'UTR reporter, activators screen; in the data active = activity score below about -60%
Active calls of the source: *.

SMILES	aSyn UTR act
COc1ccc(-c2oc3ccc(N4CCOCC4)cc3c2C#CCO)cc1	-92*
Cc1ccc(NC(=O)c2cncc(Br)c2)cc1S(=O)(=O)N(C)C	-127*
Cc1nc2oc3ccc(Cl)cc3c(=O)c2cc1C(=O)O	-62*
CCOC(=O)c1ccc2c(c1)nc(-c1ccccn1)n2CC	-134*
CC(C)CNC(=O)COCc1cc(-c2ccc3c(c2)OCO3)on1	-77*
CC(C)Oc1ccccc1C1CC(=O)Nc2cc3c(cc21)OCCO3 (stereo not drawn)	73
COc1ccc(CC(=O)Nc2ccc(-c3cn4ccc(C)cc4n3)cc2)cc1	-110*
COc1ccc(OC)c(Nc2nc(-c3sc(NC(=O)c4ccccc4)nc3C)cs2)c1	-244*
Cc1cs/c(=N/C(=S)Nc2ccccc2)n1C	-115*
COc1cccc2cc(CC(=O)c3ccccc3)c(=O)oc12	-147*
C/C(=N\Nc1ccccn1)c1cccs1	-148*
COc1ccc2c(c1)oc(=O)c1c3ccccc3[nH]c21	-277*
S=C(Nc1ccc2cn[nH]c2c1)Nc1ccccc1Cl	-166*
CCCOc1cccc(C(=O)NC(=S)Nc2ccc(N3CCN(C)CC3)cc2)c1	-69*
Cc1cc(C)cc(-c2nc(-c3ccncc3)no2)c1	-149*
Clc1ccc(Br)cc1-c1nc(-c2ccncc2)no1	-188*
Cc1cccc(S(=O)(=O)N/N=c2\sc3ccccc3n2C)c1	-175*
c1ccc(COc2ccc(OCCn3cncn3)cc2)cc1	-110*
CCOc1ccc(/C=C2\CCc3ccccc3C2=O)cc1	-170*
Cc1cccc(Oc2cc([N+](=O)[O-])cc3c2C(=O)Nc2ccccc2O3)c1	-68*
O=C(O)c1ccc(N=Nc2c(O)[nH]c3cc(Cl)ccc23)cc1	-294*
O=C(CCc1ccccc1)Nc1c(F)cccc1F	-133*
COC1c2ccccc2C(=O)N1CCc1ccc(Cl)cc1 (stereo not drawn)	-73*
CC(c1ccon1)N(C)Cc1cn[nH]c1-c1ccc(-c2ccccc2)cc1 (stereo not drawn)	-135*
CN(/N=C/c1ccc2c(c1)OCO2)c1ccccc1	-169*
SMILES	aSyn UTR act
C/C(CC(=O)Nc1cccc2c1CCCC2)=N\NC(=O)c1ccccc1N	-110*
COc1ccccc1C(=O)N1CCN(CCNC(=O)C(=O)Nc2ccc(Br)c(C)c2)CC1	-89*
Cc1ccc(NC(=S)/C(=C(\[O-])c2ccc(C)c([N+](=O)[O-])c2)[n+]2ccccc2)cc1C	-158*
O=[N+]([O-])c1cc(N=Nc2ccc3ccccc3c2)ccc1O	-104*
Cn1cc(Cl)c(C(=O)Nc2cccc(Cl)c2Cl)n1	-155*
CC(=O)Nc1ccc(/C=C/c2nc(-c3ccccc3O)n[nH]2)cc1	-202*
Nc1ccc2nc(SCC(=O)Nc3ccc(N4CCOCC4)c(Cl)c3)sc2c1	-174*
CCOc1ccc(-c2cc(CCCC(=O)NCc3ccc(C)cc3)no2)cc1	81
N/C(=N\OC(=O)CCC1CCCC1)c1ccccc1	-126*
O=c1c(-c2ccc(Cl)cc2)cnc2n1CCS2	-83*
COc1cc(C2Nc3ccccc3C(=O)N2c2ccc(Cl)cc2)c(Cl)cc1OCC(=O)O (stereo not drawn)	-137*
C/C(=N\NC(=O)c1c(C)nc2ccccn12)c1ccc(C(C)(C)C)cc1	-98*
C/C(=N\NC(=O)c1cccc([N+](=O)[O-])c1)c1cccs1	-81*
CCCn1nc2cc(C(=O)NCCc3cccs3)ccc2c1OCC	-76*
O=C(N/N=C/c1c(O)ccc2ccccc12)c1ccc(Br)o1	106
CCc1ccc(N2C(=O)Cc3c2nc(N)c(C#N)c3N)cc1	-160*
CC(C)c1cc(CNC(=O)CCc2nnc(CCCc3ccccc3)o2)on1	-77*
CCN(CC)S(=O)(=O)c1ccc(N2CCc3ccccc3C2)nc1	-78*
CCc1ccc(NC(=O)C2(C)Cc3ccccc3C(=O)O2)cc1 (stereo not drawn)	-142*
COc1cc(NC(=O)Cn2ncc(Cl)c(Cl)c2=O)c(C)cc1[N+](=O)[O-]	121
CC(=O)c1sc(NC(=O)c2ccc(F)c(F)c2)nc1C	-159*
CNC(C)C#Cc1ccc2c(=O)c3c(OC)cccc3oc2c1 (stereo not drawn)	-66*
COc1ccccc1NC1=C(Cl)C(=O)N(c2ccccc2)C1=O	-70*
Cc1ccsc1/C=C1\CCc2ccccc2C1=O	-165*
O=C(NCc1ccccc1)c1cccc(COc2ccccc2Cl)c1	-87*
SMILES	aSyn UTR act
O=C1CCN(CCc2ccccc2)CCN1CCSc1ccccc1	-69*
Nc1ccc(SC(F)(F)F)cc1	-70*
O=C(Nc1nccs1)c1ccc(CSc2ccccc2)o1	-126*
CN1CCC(Oc2ccc(Sc3ccccc3)cc2)CC1	-77*
CCOCCCNC(=O)c1cccc(OC2CCN(S(C)(=O)=O)CC2)c1	-151*
O=C(CSc1nc2ccsc2c(=O)n1NC(=O)c1ccccc1)NCc1ccco1	-70*
CC(C)(C)C(=O)Nc1nnc(SCc2cccc(F)c2)s1	-174*
CSc1ccc(/C=C/C(=O)NC(=O)c2ccccc2O)cc1	-119*
S=C(Nc1ccc(Cl)cc1)c1nc2ccccc2[nH]1	-79*
O=C(N=C1c2ccccc2CN1c1ccc(F)c(F)c1)c1cccnc1	-84*
CC1(C)CC(=O)C(C(=O)/C=C/c2ccco2)C(=O)C1	-73*
CC1CCCCN1C(=O)CSc1ccc(-c2ccc(F)cc2)nn1 (stereo not drawn)	-76*
C(=N\NC1=Nc2cccc3cccc1c23)/c1cccnc1	-258*
